About 3,300 (0.97%) of roughly 340,000 compounds were called active. Another 9% or so got no clear call; they are omitted. Calls follow the shape of the dose curve; as a rule, active = well fitted inhibition curve with a large enough effect; inconclusive = small, poorly fitted or top-dose-only effect, or effect the other way; inactive = flat fitted curve, though single readings scatter. The list shows a part of the results.
Potency is read from the fitted curve at half-maximal effect.

The test in a line: qHTS Assay for Modulators of miRNAs and/or Inhibitors of miR-21. Also: nearly all actives have a fitted effect of over 55% in size. The note with it: HeLa miR-21-FLuc reporter, luciferase luminescence, 48 h; actives lower the signal. From the text:
MLSCN Grant: 1 R21 NS059478-01 Assay Provider: Qihong Huang, The Wistar Institute NCGC Assay Overview: MicroRNAs (miRNAs) are endogenously encoded small (~20-25 nucleotides), nonprotein-coding RNAs that are involved in post-transcriptional repression of target messenger RNAs (mRNAs) (Le and Hannon, 2004). Estimated to be involved in the regulation of 30% of all protein-coding mRNAs (Filipowicz et al., 2008), miRNAs play a significant role in many biological processes including cellular differentiation and tissue development (Ghildiyal and Zamore, 2009).
NCGC Assay Protocol Summary: Reagents: HeLa cells stably expressing firefly luciferase (FLuc) under the control of a CMV promoter (upstream) and a miR-21 binding sequence directly downstream of the gene. These cells endogenously express miR-21. Control compounds used were compound C3 (provided by collaborator), N6-phenyladenosine (MP Biomedicals, 0215379625), and DMSO. Assay Summary: 6uL of HeLa miR-21-FLuc cells in assay buffer (DMEM, Invitrogen #21063-029; 10% FBS, HyClone #SH30071.03) were dispensed at 2000cells/well (3.3 x 10^5 cells/mL) into Greiner solid-white TC-treated 1536-well plates using a Multidrop Combi (Thermo Fisher Scientific). Plates were incubated for one hour at 37 degree Celsius, 95% humidity, 5% CO2. These assay plates were then treated with 23nL of compound or DMSO using a Kalypsys pin tool, which allows for delivery of a 24-point titration of each compound to the assay plate, with a final compound concentration ranging from approximately 40uM to 5pM. Assay plates were then incubated for 48 hours. After incubation, plates were allowed to come to RT for one hour prior to delivery of 3uL of 3X luciferase detection reagent. After a 15 minute incubation to allow for cell lysis, luciferase activity was measured using a ViewLux CCD imager (PerkinElmer), with an average exposure time of 2-12 seconds. Keywords: NIH Roadmap, MLPCN, MLSMR, qHTS, miR-21, microRNA, firefly luciferase, FLuc.
(In general: Quantitative high-throughput screening tests each substance at several concentrations.)
Consider `CCOc1ccc(NC(=O)Cc2ccccc2)cc1`, for which the Potency was 2.61 µM (active). As for `COC(=O)Nc1ccc(OCc2ccccc2)cc1`, the Potency was 5.21 µM (active). Regarding `O=C(Nc1ccc(F)cc1)c1nsc(Cl)c1Cl`, the Potency was 1.65 µM (active). `COc1cccc(C(=O)Nc2ccc3c(C)cc(=O)oc3c2)c1`: the Potency was 0.329 µM (active).

Consider `CCCNC(=O)c1cc(-c2ccco2)on1`, for which the Potency was 3.69 µM (active). Next, `O=C(/C=C/c1ccc(F)cc1)NC(=S)N1CCN(c2ccccn2)CC1`: 13.1 µM (active). With `CN(C)Cc1c(-c2ccc(Cl)cc2)nc2ccccn12` the figure was 6.56 µM (active); with `COc1ccc(NC(=O)CSc2nc(SC)ns2)c(OC)c1`, 2.07 µM (active); with `Clc1cc2nc(-c3cccnc3Cl)[nH]c2cc1Cl`, 1.04 µM (active).

In the case of `COc1ccccc1C(=O)COC(=O)c1ccc(N(C)C)cc1`, the Potency was 3.29 µM (active).

Turning to `Nc1nnnn1/N=C/c1ccc(N2CCCCC2)c([N+](=O)[O-])c1`, the Potency is 16.5 µM (active). `COc1ccc(C(=O)NC(=S)Nc2ccccc2F)cc1`: the Potency is 1.04 µM (active). For `Cn1c(C(=O)NCC2CCCO2)cc2oc3ccccc3c21` (stereo not given), the Potency is 2.07 µM (active). Take `Cc1nc2ccc(NC(=O)c3ccc(Br)o3)cc2s1`: the Potency was 2.93 µM (active). Next, `O=C(/C=C/c1cccs1)c1ccc(NC(=O)c2ccccc2F)cc1`: 13.1 µM (active); `C=CCn1c(C)cc(C(=O)COC(=O)c2ccc(N)c([N+](=O)[O-])c2)c1C`: 1.85 µM (active); `Cc1ccc(NC(=O)Nc2ccc3c(c2)OCO3)nc1`: 2.33 µM (active). With `Nc1nnc(COc2ccc(Br)cc2Br)s1` the figure was 5.21 µM (active); with `Cc1ccccc1-c1nnc(-c2ccc(Cl)cc2)o1`, 2.07 µM (active).

In the case of `C=CCc1c(C)nc2c(-c3ccccc3)cnn2c1N1CCOCC1`, the Potency was 1.65 µM (active).

On to `COCC(=O)n1nc(-c2ccco2)nc1NCc1ccccc1Cl`, for which the Potency is 16.5 µM (active). `Cn1c(CSc2nc3ccccc3s2)nc2ccccc21`: the Potency is 4.14 µM (active).

Regarding `Cc1nn(C)cc1/C=C/C(=O)c1cccs1`, the Potency is 13.1 µM (active).

On to `Oc1c(C2=NCCNC(C(F)(F)F)=C2)ccc2ccccc12`, for which the Potency was 2.07 µM (active).

As for `c1ccc2sc(Nc3nc4cc5c(cc4s3)OCO5)nc2c1`, the Potency was 3.69 µM (active).

Consider `CCOC(=O)NC(=O)CSc1nc(-c2ccc(C)c(C)c2)cn1-c1ccccc1`, for which the Potency is 6.56 µM (active).

For `Clc1cccc(Cl)c1C1=NOC(c2nnc(-c3ccccc3)o2)C1` (stereo not given), the Potency is 13.1 µM (active).

As to `COc1cccc(C(=O)Nc2ccc3c(c2)OCO3)c1OC`, the Potency is 2.07 µM (active). For the molecule `CC1CCN(C(=O)c2cc3c(=O)n4ccccc4nc3s2)CC1`, the Potency is 14.7 µM (active).

As to `CCc1ccc2nc3n[nH]c(N)c3cc2c1`, the Potency was 2.33 µM (active). With `O=C(Cc1c(Cl)cccc1Cl)OCc1ccccn1` the figure was 18.5 µM (active); with `Cc1nc2c(-c3ccccc3)cnn2c(N2CCOCC2)c1C`, 2.33 µM (active). With `O=C(O)c1cccc(N/N=C/c2cccnc2)c1` the figure was 2.93 µM (active); with `CC(=O)c1ccc2c(c1)Cc1cc(C(C)=O)ccc1-2`, 1.85 µM (active); with `CN(C)c1ccc(/C=N/N=C/c2ccccc2O)cc1`, 2.61 µM (active). Next, `O=C(N/N=C/c1ccc(Br)s1)c1ccco1`: 14.7 µM (active). For `CC(=O)Nc1ccc(-c2nc3cc(Cl)ccc3o2)cc1`, the Potency is 0.369 µM (active). Next, `CC1CCCN(C(=O)c2cc3c(=O)n4ccccc4nc3s2)C1` (stereo not given): 14.7 µM (active); `O=C(CSc1ccccc1)NCCc1ccccc1`: 14.7 µM (active). On to `COC(=O)c1ccc(-c2ccc(F)cc2)nc1C`, for which the Potency is 6.56 µM (active).

As for `N#Cc1ccccc1OCC(=O)NC(=O)NCc1ccco1`, the Potency was 6.56 µM (active).

Consider `Clc1nc(-c2cccnc2)nc2scc(-c3ccccc3)c12`, for which the Potency is 7.36 µM (active).

With `COc1ccc(C(=O)Nc2ccccc2C(=O)O)cc1Cl`, the Potency was 4.65 µM (active). Next, `COc1ccc(C(=O)/C=C/c2ccc(OC)cc2OC)c(O)c1`: 6.56 µM (active); `CCOC(=O)CSc1nc(N)c(C#N)cc1C#N`: 8.26 µM (active); `CN(C)c1ccc(/C=C/c2nnnn2-c2ccccc2)cc1`: 1.65 µM (active). Take `COc1ccccc1/C=C/C1=NC(=C\N(C)C)/C(=O)O1`: the Potency is 14.7 µM (active). With `Cc1nc(C#N)c(N/N=C/c2cccc(Cl)c2)o1` the figure was 7.36 µM (active). As for `CN1CCc2c(sc3c2C(=O)NC(c2ccc(OC(=O)c4ccccc4)cc2)N3)C1` (stereo not given), the Potency is 9.27 µM (active). Consider `N=c1nc(N)nc2n1NC(c1ccc(F)cc1)=CS2`, for which the Potency is 16.5 µM (active). Take `CCCCC#Cc1ccc2c(c1)COc1c3ccccc3nn1-2`: the Potency is 2.07 µM (active). Next, `O=c1c(-c2ccccc2)coc2cc(O)ccc12`: 1.85 µM (active); `Cn1c(C(=O)NC2CCCCC2)cc2sccc21`: 6.56 µM (active).

With `Cc1cc(C(=O)Nc2sc3c(c2C#N)CCC(C)C3)cs1` (stereo not given), the Potency was 0.736 µM (active). Next, `O=C(N=C1c2ccccc2CN1c1ccc(F)c(Cl)c1)c1cccnc1Cl`: 6.56 µM (active); `COc1ccc(CNC(=O)Nc2cccc(Cl)c2)cc1`: 3.69 µM (active). For the molecule `c1ccc(COc2ccc(CN3CCN(c4ccccn4)CC3)cc2)cc1`, the Potency is 6.56 µM (active). As for `COC(=O)C1C(=O)c2c([nH]c(C(=O)OC3CCCC3)c2C)CC1C` (stereo not given), the Potency is 1.47 µM (active).

Take `CCn1c(C)nc2cc(C(=O)NNC(=S)Nc3ccccc3)ccc21`: the Potency was 0.927 µM (active). Consider `O=C(CSc1nnc(-c2ccccn2)o1)Nc1cccc(Cl)c1`, for which the Potency was 1.85 µM (active). With `COc1ccc(-c2nnc(-c3ccc(F)cc3)o2)cc1`, the Potency is 1.04 µM (active).

As to `Cc1cc(N2CCOCC2)n2ncc(-c3ccc(Cl)cc3)c2n1`, the Potency is 0.414 µM (active).

As to `Cc1cccc(N(CC(=O)Nc2ccc(-c3nc4ccc(C)cc4s3)cc2)S(C)(=O)=O)c1`, the Potency is 4.14 µM (active). Regarding `O=C(O)c1cccc(N/N=C/c2ccc(F)c(F)c2)c1`, the Potency is 0.233 µM (active).

Turning to `COC(=O)c1sc(-c2ccc(Cl)cc2)cc1N`, the Potency was 4.14 µM (active). On to `Brc1ccc2oc3c(N4CCOCC4)ncnc3c2c1`, for which the Potency was 4.65 µM (active).

As to `O=C(COc1ccccc1Cl)N1CCc2ccccc21`, the Potency was 2.07 µM (active).

As for `Cc1ccc(/C=C(\C#N)C(=O)Nc2cccc(Cl)c2)o1`, the Potency was 1.47 µM (active). Next, `CC(C)(C)n1cnc2cc(NCc3ccc(Br)cc3)ccc21`: 4.14 µM (active). Next, `COc1ccc(OC)c(/C=N/N(C)c2ccccc2)c1`: 6.56 µM (active).

(Values after PubChem BioAssay AID2289 (National Center for Advancing Translational Sciences (NCATS), 2010).)
